# Measurements: PubChem BioAssay (Tox21)
# Where “and” joins values, the source holds several entries; their conditions need not be identical. Equal values may be shown once. Results filed as inconclusive are left out. Entries that show only a call come without a potency. Some compounds were tested as several samples or in several runs, with calls that do not always agree. Calls of active or inactive are those of the source. Unless noted, the call rests on the fitted dose curve; in most records, active means well fitted curve in the direction sought with a large enough effect in the repeat runs; inconclusive means weak or mixed curves; inactive means no such curve, though single readings can be large; an effect the other way counts as inactive or inconclusive.
# Key:
# [1] = qHTS assay to identify small molecule agonists of the peroxisome proliferator-activated receptor delta (PPARd) signaling pathway - cell viability counter screen (AID 743211); further: nearly all actives have a fitted effect of over 55% in size; further: potency means the concentration at half of the fitted maximal effect
# Outline: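 Tox21 library compounds, delivered in DMSO, were incubated 17 h with PPARd-bla HEK293H cells; cytotoxicity was taken from CellTiter-Glo luminescence read 30 min after reagent addition.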
# [2] = biological target: Peroxisome proliferator-activated receptor delta (Homo sapiens) (UniProt Q03181); assay: qHTS assay to identify small molecule agonists of the peroxisome proliferator-activated receptor delta (PPARd) signaling pathway (AID 743212; calls by dose curve)
# Outline: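 Beta-lactamase reporter readout: a ratiometric FRET signal from the LiveBLAzer substrate after 2 h at room temperature. Compound exposure at 37 °C in PPARδ-bla HEK293H cells driven by an upstream activator sequence.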
# [3] = qHTS assay to identify small molecule antagonists of the peroxisome proliferator-activated receptor delta (PPARd) signaling pathway - cell viability counter screen (AID 743213); further: nearly all actives have a fitted effect of over 50% in size; further: potency means the concentration at half of the fitted maximal effect
# Outline: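 Cytotoxicity counter screen: CellTiter-Glo luminescence read 30 min after addition, in the same wells as the reporter assay. There, PPARd UAS-bla HEK293H cells (3000/well) were treated 17 h at 37 C with compound and 300 nM L165041.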
# [4] = biological target: Peroxisome proliferator-activated receptor delta (Homo sapiens) (UniProt Q03181); assay: qHTS assay to identify small molecule antagonists of the peroxisome proliferator-activated receptor delta (PPARd) signaling pathway (AID 743215; active means well fitted inhibition curve with a large enough effect in the signal ratio in the repeat runs, not every such curve was filed as active; the % refers to the signal ratio;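 further: cells stimulated with agonist L165041 at 300 nM final during compound exposure; series mostly up to about 62 µM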)
# Outline: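 HEK293H GeneBLAzer PPARd UAS-bla reporter cells; cpd + L165041 300 nM final, 17 h 37 C; LiveBLAzer B/G FRET substrate 2 h RT; fluorescence intensity read-out. Antagonist mode.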
# [5] = biological target: Bile acid receptor (Homo sapiens) (UniProt Q96RI1); assay: qHTS assay to identify small molecule antagonists of the farnesoid-X-receptor (FXR) signaling pathway (AID 743217; active means well fitted inhibition curve with a large enough effect in the signal ratio in the repeat runs, not every such curve was filed as active; the % refers to the signal ratio; further: potency means the concentration at half of the fitted maximal effect)
# Outline: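 Read-out: beta-lactamase FRET fluorescence (LiveBLAzer B/G substrate, 2 h, room temperature) in GeneBLAzer FXR-UAS-bla HEK 293T cells. Compounds were co-dosed with 50 uM chenodeoxycholic acid (final) and incubated 16 h at 37 °C.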
# [6] = qHTS assay to identify small molecule agonists of the farnesoid-X-receptor (FXR) signaling pathway - cell viability counter screen (AID 743218); further: nearly all actives have a fitted effect of over 45% in size; further: potency means the concentration at half of the fitted maximal effect
# Outline: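 Luminescence from CellTiter-Glo, read after 30 min at RT, reports viability of GeneBLAzer FXR-UAS-bla HEK 293T cells treated 16 h with compounds in the wells used for the beta-lactamase reporter.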
# [7] = biological target: Bile acid receptor (Homo sapiens) (UniProt Q96RI1); assay: qHTS assay to identify small molecule agonists of the farnesoid-X-receptor (FXR) signaling pathway (AID 743220; active means well fitted activation curve with a large enough effect in the signal ratio in the repeat runs, not every such curve was filed as active; the % refers to the signal ratio)
# Outline: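 FXR-UAS-bla HEK 293T cells carrying a UAS-driven beta-lactamase reporter were plated for 5 h at 37C/5% CO2, then exposed to DMSO-dissolved Tox21 10K compounds for 16 h at 37C. A LiveBLAzer B/G FRET substrate was loaded for 2 h at room temperature before fluorescence reading.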
# [8] = qHTS assay to identify small molecule antagonists of the farnesoid-X-receptor (FXR) signaling pathway - cell viability counter screen (AID 743221; active means well fitted cell-killing curve with a large enough effect in the repeat runs, not every such curve was filed as active; further: nearly all actives have a fitted effect of over 50% in size; further: potency means the concentration at half of the fitted maximal effect)
# Outline: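 Cytotoxicity is taken from ATP luminescence (CellTiter-Glo, 30 min, room temperature) in FXR-bla HEK 293T cells previously incubated 16 h at 37 C with compound and chenodeoxycholic acid at 50 uM final.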
# [9] = biological target: Vitamin D3 receptor (Homo sapiens) (UniProt P11473); assay: qHTS assay to identify small molecule agonists of the vitamin D receptor (VDR) signaling pathway (AID 743222; calls by dose curve)
# Outline: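 Beta-lactamase reporter readout (LiveBLAzer B/G FRET, 2 h RT) in VDR-bla cells after 16 h compound treatment at 37C, 5% CO2; cells pre-incubated 4 h before pin transfer of DMSO solutions.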
# [10] = biological target: Vitamin D3 receptor (Homo sapiens) (UniProt P11473); assay: qHTS assay to identify small molecule antagonists of the vitamin D receptor (VDR) signaling pathway (AID 743223; active means well fitted inhibition curve with a large enough effect in the signal ratio in the repeat runs, not every such curve was filed as active; the % refers to the signal ratio)
# Outline: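 Quantitative HTS in VDR-bla reporter cells stimulated with 1alpha,25-dihydroxyvitamin D3, 3 nM final. Compound exposure 16 h, 37C, 5% CO2. Read-out: beta-lactamase FRET substrate fluorescence, 2 h RT.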
# [11] = qHTS assay to identify small molecule agonists of the vitamin D receptor (VDR) signaling pathway - cell viability counter screen (AID 743224); further: nearly all actives have a fitted effect of over 50% in size; further: potency means the concentration at half of the fitted maximal effect
# Outline: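 Cytotoxicity counter screen: VDR-bla cells, 16 h compound exposure at 37C, 5% CO2; CellTiter-Glo luminescence, 30 min RT, same wells as bla read.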
# [12] = qHTS assay to identify small molecule antagonists of the vitamin D receptor (VDR) signaling pathway - cell viability counter screen (AID 743225); further: nearly all actives have a fitted effect of over 50% in size; further: potency means the concentration at half of the fitted maximal effect
# Outline: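 Same-well multiplex: following 16 h treatment of HEK 293T cells carrying a UAS-driven beta-lactamase reporter with compound and agonist (3 nM final), and a 2 h FRET substrate step, CellTiter-Glo was added and luminescence read after 30 min.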
# [13] = qHTS assay to identify small molecule agonists of the NFkB signaling pathway - cell viability counter screen (AID 1159515; calls by dose curve; further: nearly all actives have a fitted effect of over 55% in size; further: potency means the concentration at half of the fitted maximal effect)
# Outline: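 ME-180 NFkB-bla cells, 2,000/well; overnight attach; compound 5 hr, 37 C/5% CO2; LiveBLAzer substrate 1.5 hr RT; then CellTiter-Glo in same wells, 30 min RT, luminescence read.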
# [14] = qHTS assay to identify small molecule agonists of the endoplasmic reticulum stress response signaling pathway - cell viability counter screen (AID 1159517; calls by dose curve)
# Outline: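 ESRE-bla HeLa cells (1,500/well) were plated overnight at 37 C and exposed to compounds for 5 hr. After the 2 hr beta-lactamase substrate read, CellTiter-Glo went into the same wells, and luminescence was read after 30 min at room temperature.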
# [15] = qHTS assay to identify small molecule antagonists of the retinoid-related orphan receptor gamma (ROR-gamma) signaling pathway - cell viability counter screen (AID 1159520); further: nearly all actives have a fitted effect of over 50% in size; further: potency means the concentration at half of the fitted maximal effect
# Outline: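 Cytotoxicity was read from cellular ATP (CellTiter-Glo luminescence) after 16 hr at 37 C with 1 uM doxycycline induction. The inducer was added 2 hr after compound transfer to Tet-on ROR gamma CHO cells.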
# [16] = biological target: Nuclear receptor ROR-gamma (Homo sapiens) (UniProt P51449); assay: qHTS assay to identify small molecule antagonists of the retinoid-related orphan receptor gamma (ROR-gamma) signaling pathway (AID 1159521; further: nearly all actives have a fitted effect of over 50% in size; further: potency means the concentration at half of the fitted maximal effect)
# Outline: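 Inducible-expression reporter assay: doxycycline (1 uM final) switched on RORγ in CHO cells bearing a ROR response element-luciferase construct, with test compounds present from 2 h beforehand. Decreased luminescence after 16 h defined antagonist activity.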
# [17] = qHTS assay to identify small molecule agonists of the AP-1 signaling pathway - cell viability counter screen (AID 1159525; calls by dose curve; further: nearly all actives have a fitted effect of over 55% in size)
# Outline: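 Intracellular ATP by Cell Titer Glo luminescence (30 min, RT) in the same ME-180 AP-1-bla wells after the 5 h compound exposure at 37 °C. Normalised to tetra n-octyl ammonium bromide and DMSO controls.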
# [18] = qHTS assay to identify small molecule agonists of the AP-1 signaling pathway (AID 1159526; calls by dose curve)
# [19] = biological target: Retinoic acid receptor RXR-alpha (Homo sapiens) (UniProt P19793); assay: qHTS assay to identify small molecule agonists of the RXR signaling pathway (AID 1159527; calls by dose curve; further: nearly all actives have a fitted effect of over 35% in size)
# Outline: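 Compounds in DMSO were added to RXR-alpha-UAS-bla HEK 293T cells kept in 2% charcoal-stripped serum, and incubated 16 hr at 37 C with 5% CO2. Reporter signal came from a 2 hr B/G FRET substrate step.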
# Sequence of Bile acid receptor (Homo sapiens) (Q96RI1 whole entry, looked up): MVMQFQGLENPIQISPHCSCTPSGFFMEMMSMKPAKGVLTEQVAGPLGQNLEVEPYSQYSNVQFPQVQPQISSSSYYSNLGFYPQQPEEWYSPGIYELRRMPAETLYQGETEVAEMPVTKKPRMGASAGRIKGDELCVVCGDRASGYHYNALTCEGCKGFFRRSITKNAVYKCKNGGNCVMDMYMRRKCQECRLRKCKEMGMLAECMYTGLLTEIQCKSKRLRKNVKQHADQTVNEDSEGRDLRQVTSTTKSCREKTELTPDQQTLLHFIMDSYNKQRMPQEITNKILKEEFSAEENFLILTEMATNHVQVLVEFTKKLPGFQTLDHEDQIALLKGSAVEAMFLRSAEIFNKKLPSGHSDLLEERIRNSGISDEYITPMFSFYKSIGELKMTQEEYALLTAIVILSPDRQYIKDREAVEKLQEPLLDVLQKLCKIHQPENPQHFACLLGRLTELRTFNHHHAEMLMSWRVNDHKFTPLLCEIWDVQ
# Sequence of Vitamin D3 receptor (Homo sapiens) (P11473 whole entry, looked up): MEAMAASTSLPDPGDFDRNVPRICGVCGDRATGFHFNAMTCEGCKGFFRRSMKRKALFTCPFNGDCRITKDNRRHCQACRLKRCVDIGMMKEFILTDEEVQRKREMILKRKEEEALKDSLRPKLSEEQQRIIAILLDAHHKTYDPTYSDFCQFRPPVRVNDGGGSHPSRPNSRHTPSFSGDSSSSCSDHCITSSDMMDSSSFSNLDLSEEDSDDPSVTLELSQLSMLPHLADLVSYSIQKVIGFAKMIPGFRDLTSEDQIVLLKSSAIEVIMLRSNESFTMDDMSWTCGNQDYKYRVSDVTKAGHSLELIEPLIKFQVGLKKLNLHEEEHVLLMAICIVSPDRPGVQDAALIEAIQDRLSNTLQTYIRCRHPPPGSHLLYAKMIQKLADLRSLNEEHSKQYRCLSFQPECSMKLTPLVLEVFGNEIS
# Sequence of Peroxisome proliferator-activated receptor delta (Homo sapiens) (Q03181 whole entry, looked up): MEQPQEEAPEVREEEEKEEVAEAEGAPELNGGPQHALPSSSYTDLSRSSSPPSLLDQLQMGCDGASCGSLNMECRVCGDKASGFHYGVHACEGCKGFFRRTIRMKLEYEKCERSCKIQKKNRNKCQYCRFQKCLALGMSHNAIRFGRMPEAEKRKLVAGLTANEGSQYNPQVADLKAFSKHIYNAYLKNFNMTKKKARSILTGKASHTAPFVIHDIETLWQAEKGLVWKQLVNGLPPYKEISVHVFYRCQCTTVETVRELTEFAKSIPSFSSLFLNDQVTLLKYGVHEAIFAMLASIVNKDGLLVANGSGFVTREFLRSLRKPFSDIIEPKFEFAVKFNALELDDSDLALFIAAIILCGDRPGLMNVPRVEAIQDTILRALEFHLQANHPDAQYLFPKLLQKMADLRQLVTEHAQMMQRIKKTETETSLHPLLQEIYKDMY
# Sequence of Retinoic acid receptor RXR-alpha (Homo sapiens) (P19793 whole entry, looked up): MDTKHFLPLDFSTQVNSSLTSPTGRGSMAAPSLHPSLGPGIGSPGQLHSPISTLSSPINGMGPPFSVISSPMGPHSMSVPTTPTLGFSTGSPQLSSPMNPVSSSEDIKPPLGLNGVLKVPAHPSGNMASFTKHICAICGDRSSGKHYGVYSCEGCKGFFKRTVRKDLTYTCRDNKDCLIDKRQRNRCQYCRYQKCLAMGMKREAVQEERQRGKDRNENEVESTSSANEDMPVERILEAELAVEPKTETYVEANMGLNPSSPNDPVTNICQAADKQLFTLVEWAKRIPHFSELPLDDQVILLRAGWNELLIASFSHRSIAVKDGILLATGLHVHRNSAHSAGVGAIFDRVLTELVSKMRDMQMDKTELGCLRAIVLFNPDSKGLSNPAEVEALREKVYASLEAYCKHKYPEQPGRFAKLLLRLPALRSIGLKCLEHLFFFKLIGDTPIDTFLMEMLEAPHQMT
SMILES,Potency [1],outcome [2],Potency [3],outcome [4],Potency [5],Potency [6],outcome [7],Potency [8],outcome [9],outcome [10],Potency [11],Potency [12],Potency [13],Potency [14],Potency [15],Potency [16],Potency [17],Potency [18],Potency [19]
CC1(C)OC(=O)NC1=O,inactive,inactive,inactive,inactive,inactive,inactive,inactive,inactive,inactive,inactive,inactive,inactive,inactive,inactive,inactive,inactive,inactive,inactive,inactive
C/C=C/C(=O)N(CC)c1ccccc1C,inactive,,inactive,,,inactive,,inactive,inactive,inactive,inactive,inactive,inactive,inactive,inactive,inactive,inactive,inactive,
Cc1ccc(C(C)(C)C)c(O)c1,inactive,,inactive,,inactive,inactive,inactive,,inactive,inactive,inactive,inactive,inactive,,inactive,inactive,,,inactive
CC/C(=C(/CC)c1ccc(O)cc1)c1ccc(O)cc1,61.6 µM (active),,34.4 µM (active),,16.8 µM (active),,inactive,inactive,inactive,inactive,24.3 µM (active),inactive,inactive,,inactive,,inactive,inactive,
c1ccc2c(c1)[nH]c1ccccc12,inactive,inactive,inactive,inactive,,inactive,,,,,inactive,inactive,inactive,inactive,inactive,,inactive,inactive,inactive
Nc1ccc(N)c(Cl)c1,inactive,inactive,inactive,inactive,,,,inactive,inactive,,inactive,inactive,inactive,inactive,inactive,,,,
CCCCCCCCCCCCCO,inactive,inactive,inactive,inactive,,inactive,,,inactive,inactive,inactive,inactive,inactive,inactive,inactive,,inactive,inactive,
CC(=O)OC(C)C,inactive,inactive,inactive,inactive,inactive,inactive,inactive,inactive,inactive,inactive,inactive,inactive,inactive,,inactive,inactive,inactive,inactive,
O=C(CCCN1CCC(O)(c2ccc(Cl)cc2)CC1)c1ccc(F)cc1,,,30.9 µM (active) and 21.1 µM (active),,inactive,30.9 µM (active) and inactive,inactive,,,,inactive,inactive,inactive,,54.5 µM (active) and inactive,inactive,inactive,inactive,
C=C[C@H]1CN2CC[C@H]1C[C@H]2[C@H](O)c1ccnc2ccc(OC)cc12,inactive,inactive,,inactive,,,,inactive,,,,,inactive,inactive,inactive,,inactive,inactive,inactive
CC(=O)O[C@]1(C(C)=O)CC[C@H]2[C@@H]3C=C(C)C4=CC(=O)CC[C@]4(C)[C@H]3CC[C@@]21C,inactive,,inactive,,,inactive,,inactive,,inactive,inactive,inactive,inactive,inactive,inactive,21.7 µM (active),inactive,inactive,
CC1(C)C(C=C(Cl)Cl)C1C(=O)OCc1cccc(Oc2ccccc2)c1 (stereo not drawn),inactive,inactive,inactive,inactive,,inactive,,inactive,inactive,inactive,inactive,inactive,inactive,inactive,inactive,54.1 µM (active) and inactive,inactive,inactive,inactive
CC(=O)O[C@]1(C(C)=O)CC[C@H]2[C@@H]3C=C(Cl)C4=CC(=O)CC[C@]4(C)[C@H]3CC[C@@]21C,48.9 µM (active) and inactive,,inactive,inactive,,inactive,,,,,43.6 µM (active) and inactive,inactive,inactive,inactive,inactive,,inactive,,
CN(C)CCCN1c2ccccc2Sc2ccc(Cl)cc21,11 µM (active) and 23.7 µM (active),,13.8 µM (active) and 18.8 µM (active),,49 µM (active) and 26.6 µM (active),21.9 µM (active) and 26.6 µM (active),inactive,43.6 µM (active) and 26.6 µM (active),,,21.9 µM (active),24.5 µM (active) and inactive,54.9 µM (active) and inactive,inactive,inactive,34.4 µM (active),inactive,,
